For eleven compounds, Percent Effect results are on record in ChEMBL document CHEMBL3988442, “University of Dundee, Small-Polar-MMV Screening Library” (2021).

Structures are written as SMILES. For some of these results: Results with a measured potency or affinity are listed apart.

Common to all, as to design: scale not given: direction of the effect not stated beside the values
Test [1] deals with Protein translocase subunit SecA (Escherichia coli (strain K12)) (UniProt P10408). The experiment in a line: Assay to Identify E. coli SecA ATPase Inhibitors. To be noted: 30 µM. Format: functional.
Sequence of Protein translocase subunit SecA (Escherichia coli (strain K12)) (P10408 whole entry): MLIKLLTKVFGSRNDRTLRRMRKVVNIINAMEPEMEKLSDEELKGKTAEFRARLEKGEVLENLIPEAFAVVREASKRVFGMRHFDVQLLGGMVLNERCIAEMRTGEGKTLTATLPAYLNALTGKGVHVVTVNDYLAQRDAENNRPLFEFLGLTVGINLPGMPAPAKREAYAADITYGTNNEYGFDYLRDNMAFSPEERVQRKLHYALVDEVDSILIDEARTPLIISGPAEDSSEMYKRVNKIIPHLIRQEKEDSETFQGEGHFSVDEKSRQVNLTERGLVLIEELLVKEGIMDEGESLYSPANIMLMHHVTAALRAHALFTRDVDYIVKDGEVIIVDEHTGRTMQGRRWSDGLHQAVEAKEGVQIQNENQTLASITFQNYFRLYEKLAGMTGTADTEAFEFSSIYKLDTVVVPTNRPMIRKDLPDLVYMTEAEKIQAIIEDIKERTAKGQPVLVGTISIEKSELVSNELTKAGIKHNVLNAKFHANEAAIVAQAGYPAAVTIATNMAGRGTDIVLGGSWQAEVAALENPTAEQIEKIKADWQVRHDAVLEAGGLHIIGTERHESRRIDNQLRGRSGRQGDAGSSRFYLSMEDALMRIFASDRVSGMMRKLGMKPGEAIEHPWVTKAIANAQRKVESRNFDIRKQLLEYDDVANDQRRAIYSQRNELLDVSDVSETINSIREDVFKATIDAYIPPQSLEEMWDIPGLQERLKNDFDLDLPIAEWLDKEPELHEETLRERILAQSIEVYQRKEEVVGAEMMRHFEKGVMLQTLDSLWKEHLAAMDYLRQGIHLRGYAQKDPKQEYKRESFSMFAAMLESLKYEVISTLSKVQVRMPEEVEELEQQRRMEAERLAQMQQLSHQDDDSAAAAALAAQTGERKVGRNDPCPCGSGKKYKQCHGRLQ
Test [2] concerns the target T1, Ubiquitin-activating enzyme e1, putative (Leishmania donovani (strain BPK282A1)) (UniProt E9BSI1).
T1 sequence (whole entry): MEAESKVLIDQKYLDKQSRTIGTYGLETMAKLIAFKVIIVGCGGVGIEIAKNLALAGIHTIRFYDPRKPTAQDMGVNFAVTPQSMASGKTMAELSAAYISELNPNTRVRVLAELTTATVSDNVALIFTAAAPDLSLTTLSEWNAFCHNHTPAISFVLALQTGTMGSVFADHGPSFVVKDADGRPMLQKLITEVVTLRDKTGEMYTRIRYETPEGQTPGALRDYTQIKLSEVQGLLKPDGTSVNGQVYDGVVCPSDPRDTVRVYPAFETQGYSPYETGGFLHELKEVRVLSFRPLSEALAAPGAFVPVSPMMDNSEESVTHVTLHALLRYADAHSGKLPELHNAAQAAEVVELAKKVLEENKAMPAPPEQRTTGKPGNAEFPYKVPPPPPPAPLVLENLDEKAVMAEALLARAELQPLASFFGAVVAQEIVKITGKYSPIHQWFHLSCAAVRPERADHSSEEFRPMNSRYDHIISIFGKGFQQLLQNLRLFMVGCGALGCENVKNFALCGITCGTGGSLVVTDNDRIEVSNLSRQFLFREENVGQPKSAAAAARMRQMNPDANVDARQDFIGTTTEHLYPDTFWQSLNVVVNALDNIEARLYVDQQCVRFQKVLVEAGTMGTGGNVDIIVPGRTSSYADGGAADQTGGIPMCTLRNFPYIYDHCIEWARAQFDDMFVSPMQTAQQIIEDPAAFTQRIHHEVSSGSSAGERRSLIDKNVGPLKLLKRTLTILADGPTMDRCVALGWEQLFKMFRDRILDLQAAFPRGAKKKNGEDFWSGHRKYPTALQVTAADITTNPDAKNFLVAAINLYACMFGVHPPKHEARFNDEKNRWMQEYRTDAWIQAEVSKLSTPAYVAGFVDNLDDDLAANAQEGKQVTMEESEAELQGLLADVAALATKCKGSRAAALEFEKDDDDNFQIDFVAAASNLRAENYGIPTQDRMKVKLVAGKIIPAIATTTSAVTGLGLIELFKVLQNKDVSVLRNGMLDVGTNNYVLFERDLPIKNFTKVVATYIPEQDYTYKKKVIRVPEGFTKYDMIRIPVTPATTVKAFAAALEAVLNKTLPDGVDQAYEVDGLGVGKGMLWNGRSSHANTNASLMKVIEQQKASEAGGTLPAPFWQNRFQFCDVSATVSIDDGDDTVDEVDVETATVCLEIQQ
The experiment in a line: Leishmania donovani Ubiquitin Activating Enzyme (LdE1). The class given is functional. The settings on record: 30 µM.

Test [3] concerns the target AMP-activated protein kinase, AMPK (Homo sapiens) (UniProt P54646+O43741+P54619+Q9UGJ0+Q9Y478+Q13131+Q9UGI9). The experiment in a line: AMP-dependent Kinase enzyme assay. An in vitro enzyme assay that detects ADP turnover that is directly proportional to AMPK activity. This uses naive AMPK that is activated during the assay with MK-8722. Format: functional. The settings on record: 30 µM.

In test [4] the target is Sialic acid-binding Ig-like lectin 9 (Homo sapiens) (UniProt Q9Y336). The experiment in a line: Hs-Siglec9 ALPHAscreen SOP 20170721. The settings on record: 10 µM.
Sequence of Sialic acid-binding Ig-like lectin 9 (Homo sapiens) (Q9Y336 whole entry): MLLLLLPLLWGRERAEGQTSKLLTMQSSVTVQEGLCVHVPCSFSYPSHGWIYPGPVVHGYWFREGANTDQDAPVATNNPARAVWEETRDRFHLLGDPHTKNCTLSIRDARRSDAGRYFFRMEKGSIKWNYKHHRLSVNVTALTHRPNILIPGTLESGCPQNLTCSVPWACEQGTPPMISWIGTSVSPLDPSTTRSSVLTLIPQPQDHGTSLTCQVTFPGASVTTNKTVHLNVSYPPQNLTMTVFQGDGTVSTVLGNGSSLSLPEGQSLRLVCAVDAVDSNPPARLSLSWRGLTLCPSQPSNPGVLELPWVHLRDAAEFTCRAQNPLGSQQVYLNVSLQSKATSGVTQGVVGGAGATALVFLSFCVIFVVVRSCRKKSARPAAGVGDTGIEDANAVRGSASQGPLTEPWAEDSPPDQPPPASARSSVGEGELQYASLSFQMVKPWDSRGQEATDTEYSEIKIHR
A further test concerns Trypanosoma cruzi. The experiment in a line: Trypanosoma cruzi phosphomannomutase and mannose-1-phosphate guanylyltransferase assay. The class given is functional. The settings on record: 10 µM.
Test [5] concerns the target T2, Arginase-2, mitochondrial (Homo sapiens) (UniProt P78540).
T2 sequence (whole entry): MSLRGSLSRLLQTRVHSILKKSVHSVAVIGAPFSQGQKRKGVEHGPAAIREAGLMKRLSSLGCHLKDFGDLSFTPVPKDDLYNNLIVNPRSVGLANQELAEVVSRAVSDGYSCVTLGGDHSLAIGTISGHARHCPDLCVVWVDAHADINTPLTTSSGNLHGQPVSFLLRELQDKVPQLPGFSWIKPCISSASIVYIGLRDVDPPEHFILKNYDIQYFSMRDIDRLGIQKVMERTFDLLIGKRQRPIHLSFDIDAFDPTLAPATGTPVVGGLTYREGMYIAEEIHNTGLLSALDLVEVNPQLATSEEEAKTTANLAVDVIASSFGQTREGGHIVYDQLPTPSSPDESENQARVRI
The experiment in a line: in vitro enzyme assay to detect the production of urea directly proportional to the activity of Arginase II. Note: in the data most compounds retested in dose-response had high values. Format: functional. The settings on record: 33.3 µM.

Test [6] has as its target T3, Proteasome subunit beta (Trypanosoma cruzi) (UniProt O96673).
T3 sequence (whole entry): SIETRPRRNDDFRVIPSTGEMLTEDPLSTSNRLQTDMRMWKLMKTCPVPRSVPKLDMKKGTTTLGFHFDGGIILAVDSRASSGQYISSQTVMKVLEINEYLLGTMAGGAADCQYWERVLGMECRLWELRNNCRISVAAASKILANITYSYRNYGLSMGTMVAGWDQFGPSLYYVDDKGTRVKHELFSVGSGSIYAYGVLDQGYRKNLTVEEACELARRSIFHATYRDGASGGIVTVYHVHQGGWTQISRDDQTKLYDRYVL
The experiment in a line: Trypanosoma cruzi proteasome chymotrypsin-like activity (TcProtChymo) assay. Note: in the data most compounds retested in dose-response had high values. The settings on record: 9.37 µM. Format: functional.

Another test is filed under the species Homo sapiens. The experiment in a line: To identify inhibition of the IFN signalling (Jak-Stat) pathway via expression of an eGFP reporter gene under the control of an IFN-stimulated response element (ISRE) containing MxA promoter. The class given is functional. To be noted: 30 µM.
The target in test [7] is T4, Tyrosyl-tRNA synthetase, putative (Trypanosoma cruzi (strain CL Brener)) (UniProt Q4DSP6).
T4 sequence (whole entry): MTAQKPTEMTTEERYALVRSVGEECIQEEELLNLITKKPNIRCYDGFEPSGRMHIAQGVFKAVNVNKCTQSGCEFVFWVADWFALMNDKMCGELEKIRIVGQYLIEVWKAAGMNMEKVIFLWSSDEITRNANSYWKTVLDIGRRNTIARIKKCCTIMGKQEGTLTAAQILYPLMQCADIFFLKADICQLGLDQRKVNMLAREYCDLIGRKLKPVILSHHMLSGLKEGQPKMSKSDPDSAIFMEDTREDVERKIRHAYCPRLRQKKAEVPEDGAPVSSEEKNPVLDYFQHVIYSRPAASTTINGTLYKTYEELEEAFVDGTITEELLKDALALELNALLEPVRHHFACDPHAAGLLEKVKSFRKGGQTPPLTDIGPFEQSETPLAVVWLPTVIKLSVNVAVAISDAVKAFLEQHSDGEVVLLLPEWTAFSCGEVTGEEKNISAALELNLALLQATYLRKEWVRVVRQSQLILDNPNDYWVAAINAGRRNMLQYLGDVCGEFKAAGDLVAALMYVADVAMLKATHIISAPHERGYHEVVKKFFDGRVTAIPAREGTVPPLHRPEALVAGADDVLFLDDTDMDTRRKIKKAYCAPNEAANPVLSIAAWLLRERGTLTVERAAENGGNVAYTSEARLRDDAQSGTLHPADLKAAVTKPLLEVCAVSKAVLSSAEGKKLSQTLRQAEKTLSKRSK
The experiment in a line: Trypanosoma cruzi tyrosyl tRNA synthetase (TcYRS) _High Tyrosine SOP. Note: in the data most compounds retested in dose-response had high values. Format: functional. The settings on record: 30 µM.

For test [8], the target named is T4, Tyrosyl-tRNA synthetase, putative (Trypanosoma cruzi (strain CL Brener)). The experiment in a line: Trypanosoma cruzi tyrosyl tRNA synthetase (TcYRS) SOP. Format: functional. To be noted: 30 µM.
Test [9] concerns the target Chromo domain-containing protein 1 (Saccharomyces cerevisiae (strain ATCC 204508 / S288c) (Baker's yeast)) (UniProt P32657). The experiment in a line: ScCHD-1 Enzyme Inhibition Assay. Note: in the data most compounds retested in dose-response had high values. The class given is functional. To be noted: 30 µM.

Sequence of Chromo domain-containing protein 1 (Saccharomyces cerevisiae (strain ATCC 204508 / S288c) (Baker's yeast)) (P32657 whole entry, the tested form may be a part): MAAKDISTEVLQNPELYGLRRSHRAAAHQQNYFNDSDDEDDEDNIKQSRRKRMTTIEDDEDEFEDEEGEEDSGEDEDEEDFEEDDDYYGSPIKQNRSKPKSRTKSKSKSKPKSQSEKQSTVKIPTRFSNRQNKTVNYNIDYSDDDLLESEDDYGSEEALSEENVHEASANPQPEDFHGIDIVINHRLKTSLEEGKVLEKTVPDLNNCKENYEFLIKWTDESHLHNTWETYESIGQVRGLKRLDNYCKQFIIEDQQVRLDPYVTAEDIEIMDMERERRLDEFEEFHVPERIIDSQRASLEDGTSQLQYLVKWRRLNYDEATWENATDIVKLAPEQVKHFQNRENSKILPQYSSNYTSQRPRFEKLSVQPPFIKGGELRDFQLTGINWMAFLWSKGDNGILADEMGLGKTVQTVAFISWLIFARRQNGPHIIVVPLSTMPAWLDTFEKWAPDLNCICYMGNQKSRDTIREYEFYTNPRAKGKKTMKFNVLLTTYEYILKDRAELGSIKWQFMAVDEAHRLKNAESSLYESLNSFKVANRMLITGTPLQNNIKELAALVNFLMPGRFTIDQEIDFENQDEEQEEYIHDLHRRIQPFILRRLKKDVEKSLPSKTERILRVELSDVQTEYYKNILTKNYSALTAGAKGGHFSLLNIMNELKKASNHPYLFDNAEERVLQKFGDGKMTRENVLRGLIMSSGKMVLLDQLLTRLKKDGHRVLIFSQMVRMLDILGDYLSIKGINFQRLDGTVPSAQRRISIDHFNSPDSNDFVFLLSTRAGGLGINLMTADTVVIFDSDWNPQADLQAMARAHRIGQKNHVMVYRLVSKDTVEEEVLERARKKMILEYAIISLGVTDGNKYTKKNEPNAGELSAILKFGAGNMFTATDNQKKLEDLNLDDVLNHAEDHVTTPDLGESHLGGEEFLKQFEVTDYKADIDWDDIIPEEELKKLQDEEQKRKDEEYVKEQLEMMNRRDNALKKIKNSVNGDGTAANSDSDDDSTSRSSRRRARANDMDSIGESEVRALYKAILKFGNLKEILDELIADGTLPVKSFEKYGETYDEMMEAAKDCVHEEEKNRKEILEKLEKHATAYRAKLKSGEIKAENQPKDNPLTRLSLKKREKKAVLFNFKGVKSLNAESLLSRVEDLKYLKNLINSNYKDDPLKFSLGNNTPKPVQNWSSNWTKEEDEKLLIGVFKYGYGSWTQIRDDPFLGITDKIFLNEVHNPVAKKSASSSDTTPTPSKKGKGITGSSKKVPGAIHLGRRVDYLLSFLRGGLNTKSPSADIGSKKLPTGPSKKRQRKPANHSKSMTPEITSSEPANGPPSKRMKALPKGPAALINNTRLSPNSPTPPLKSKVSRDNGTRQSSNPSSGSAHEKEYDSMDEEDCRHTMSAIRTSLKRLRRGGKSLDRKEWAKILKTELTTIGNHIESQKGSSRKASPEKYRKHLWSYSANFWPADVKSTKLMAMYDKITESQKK

For `O=C(Cc1cccnc1)N1CCC2(CC1)CCN(C1CCOCC1)C2`, the Percent Effect is -5.91% in test [1]; 0% in test [2]; 0.681% in [3]; -0.504% in test [4]; -1.67% in the test with Trypanosoma cruzi; -2.76% in [5]. Also, the Percent Effect in test [6] is 1.83%; in the test filed under Homo sapiens it was 15.5%; in [7], 1.07%; in [8], -1.24%; in test [9], 1.45%.
Consider `Cc1cc(CNC(=O)N2CCCN(Cc3ccccc3)CC2)no1`, for which the Percent Effect in test [1] was -3.91%; in [2], 12.7%; in [3] it was -1.73%; in test [4], 0.846%; with Trypanosoma cruzi, -5.38%; in test [5], -2.66%. Moreover, the Percent Effect in [6] is 10.7%; in the test filed under Homo sapiens, 18.1%; in [7], 2.46%; in test [8], 11.4%; in test [9], -4.24%.
With `Cn1cc(CN2CCCC3(CCN(Cc4cccnc4)C3=O)C2)cn1` (stereo unspecified), the Percent Effect in [1] was -0.768%; in [2], 21.6%; in [3], -0.596%; in test [4], -4.91%; in the test on Trypanosoma cruzi, 3.81%; in [5], 7.33%. The Percent Effect in test [6] is 14%; in the test listed under Homo sapiens it was -9.12%; in [7], 1.08%; in test [8], 12.8%; in test [9], 1.58%.
As to `CCNC(=O)CCc1c(C)nc2cc(O)nn2c1C`, the Percent Effect is -0.575% in [1]; 15.6% in test [2]; -428% in test [3]; 4.55% in [4]; 5.43% in the test with Trypanosoma cruzi; 4.63% in [5]. Further, the Percent Effect in test [6] is 16.9%; in the test listed under Homo sapiens, 23.5%; in test [7] it was 2.91%; in test [8], 12.2%; in test [9] it was -8.86%.
For `CC(C)(C)c1nc(CN(Cc2cccs2)C2CCS(=O)(=O)C2)no1` (stereo unspecified), the Percent Effect was -1.36% in test [1]; 21.1% in test [2]; -5.34% in test [3]; -2% in test [4]; 4.76% in the test on Trypanosoma cruzi; 1.44% in test [5]. Further, the Percent Effect is 5.67% in test [6]; 26.2% in the test filed under Homo sapiens; 6.4% in test [7]; 25.9% in test [8]; -8.43% in test [9].
On to `Cc1ccccc1CN1CCCN(C2CCOC2=O)CC1` (stereo unspecified), for which the Percent Effect in test [1] was -1.89%; in [2] it was -18.9%; in test [3], -9.35%; in test [4], 10.9%; in the test on Trypanosoma cruzi it was -3.3%; in test [5] it was 1.2%. Also, the Percent Effect in test [6] worked out at 10.4%; in the test listed under Homo sapiens it was 0.38%; in [7], 2.46%; in test [8], 3.7%; in test [9] it was 1.51%.
Consider `Cc1cnn(CC2CCCN2C(=O)c2cc3ccccc3[nH]2)c1` (stereo unspecified), for which the Percent Effect was -8.63% in test [1]; 13% in [2]; -0.229% in test [3]; -0.244% in [4]; 7.74% in the test on Trypanosoma cruzi; -1.05% in test [5]. In addition, the Percent Effect was 7.2% in [6]; 1.95% in the test listed under Homo sapiens; 3.81% in test [7]; 11.8% in [8]; -12.1% in test [9].
Take `COCC(=O)N1Cc2cnc(Cc3ccc(OC)cc3)nc2C1`: the Percent Effect in test [1] is -5.39%; in test [2], 5.48%; in test [3], -2.68%; in test [4] it was -3.21%; in the test on Trypanosoma cruzi, 0.392%; in [5] it was 3.64%. Also, the Percent Effect in test [6] is 10.3%; in the test listed under Homo sapiens it was 1.33%; in test [7], 8.6%; in test [8], 15%; in test [9], -4.76%.
As to `COc1cccc(CN2CCN(c3ccc4nncn4n3)C(C)C2)c1` (stereo unspecified), the Percent Effect in test [1] is -6.29%; in [2], -20.8%; in test [3] it was -1.07%; in test [4], -4.72%; in the test with Trypanosoma cruzi, -3%; in test [5] it was 0.712%. For the same compound, the Percent Effect was -1.86% in test [6]; 85.3% in the test listed under Homo sapiens; 6.8% in test [7]; -2.44% in [8]; 5.81% in test [9].
For `Cc1nc(CN2CCCC2c2ccsc2)nc2ccccc12` (stereo unspecified), the Percent Effect was -1.18% in test [1]; -16.5% in test [2]; 3.32% in test [3]; 2.94% in [4]; 4% in the test with Trypanosoma cruzi; 7.1% in test [5]. In addition, the Percent Effect came to 13.6% in test [6]; 23.7% in the test filed under Homo sapiens; 9.38% in test [7]; 27.9% in test [8]; 4.99% in test [9].
As for `COCCO[C@H]1CCN(C(=O)c2ccc[nH]2)[C@H]1Cc1ccncc1`, the Percent Effect in test [1] is -5.53%; in test [2] it was 0%; in test [3], 12.9%; in [4], 1.19%; in the test with Trypanosoma cruzi, -3.74%; in test [5], -2.1%. Moreover, the Percent Effect in [6] was 2.73%; in the test filed under Homo sapiens, -2.22%; in test [7], 3.19%; in test [8], 6.41%; in test [9], 0.525%.
